# Test results taken from paper PMC7862700, “An all-to-all approach to the identification of sequence-specific readers for epigenetic DNA modifications on cytosine”.
# Experiments:
# Experiment in all cases: DAPPL (digital affinity profiling via proximity ligation, sequencing); 10 mM Tris-HCl pH 7.5, 50 mM NaCl, 1 mM DTT, 4% glycerol, room temperature, 30 min; GST-TFs on glutathione beads, 16-mer random dsDNA library, 0.1% formaldehyde crosslink after washing; high values mean tight binding
# FEV = target: T1, FEV (Homo sapiens, UniProt Q99581 1-238); conditions: protein: recombinant; tags: N-terminal GST; dsDNA, one strand shown
# T1 sequence: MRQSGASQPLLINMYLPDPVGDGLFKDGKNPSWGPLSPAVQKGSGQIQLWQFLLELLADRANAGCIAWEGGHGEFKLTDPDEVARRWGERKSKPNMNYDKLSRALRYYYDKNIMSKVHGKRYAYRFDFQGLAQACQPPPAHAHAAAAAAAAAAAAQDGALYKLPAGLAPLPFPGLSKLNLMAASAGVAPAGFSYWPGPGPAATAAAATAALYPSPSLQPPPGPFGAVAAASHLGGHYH
# Outline: (§1)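 Pools were built from human transcription factors expressed in yeast as GST fusions, captured on glutathione beads and DNA-barcoded, along with a tag-only sample. Incubation with 200 nmole of a 16-mer random double-stranded DNA library lasted 30 min at room temperature in Tris/NaCl/DTT/glycerol buffer, and was followed by washing, 0.1% formaldehyde crosslinking, proximity ligation, PCR amplification and Illumina NextSeq500 sequencing. Binding signal is the quotient of each hexamer's read frequency for a factor and its frequency for the tag-only sample.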
# ETV5 = ETV5 (Homo sapiens, UniProt P41161 1-510); conditions: protein: recombinant; tags: N-terminal GST; dsDNA, one strand shown
# Outline: as §1
# HSF1 = HSF1 (Homo sapiens, UniProt Q00613 1-529); conditions: protein: recombinant; tags: N-terminal GST; chain copies: 3; dsDNA, one strand shown
# Outline: as §1
# SPIC = target: T2, SPIC (Homo sapiens, UniProt Q8N5J4 1-248); conditions: protein: recombinant; tags: N-terminal GST; dsDNA, one strand shown
# T2 sequence: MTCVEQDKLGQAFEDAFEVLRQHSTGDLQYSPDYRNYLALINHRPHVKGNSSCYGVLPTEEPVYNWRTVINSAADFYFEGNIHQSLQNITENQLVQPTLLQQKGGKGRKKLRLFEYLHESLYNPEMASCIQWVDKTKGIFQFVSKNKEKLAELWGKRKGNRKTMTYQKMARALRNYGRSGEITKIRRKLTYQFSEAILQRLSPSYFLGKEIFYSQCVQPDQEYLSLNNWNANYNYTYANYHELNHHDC
# Outline: as §1
# ELF4 = ELF4 (Homo sapiens, UniProt Q99607 1-663); conditions: protein: recombinant; tags: N-terminal GST; dsDNA, one strand shown
# Outline: as §1
# ELK4 = target: T3, ELK4 (Homo sapiens, UniProt P28324-2 1-405); conditions: protein: recombinant; tags: N-terminal GST; dsDNA, one strand shown
# T3 sequence: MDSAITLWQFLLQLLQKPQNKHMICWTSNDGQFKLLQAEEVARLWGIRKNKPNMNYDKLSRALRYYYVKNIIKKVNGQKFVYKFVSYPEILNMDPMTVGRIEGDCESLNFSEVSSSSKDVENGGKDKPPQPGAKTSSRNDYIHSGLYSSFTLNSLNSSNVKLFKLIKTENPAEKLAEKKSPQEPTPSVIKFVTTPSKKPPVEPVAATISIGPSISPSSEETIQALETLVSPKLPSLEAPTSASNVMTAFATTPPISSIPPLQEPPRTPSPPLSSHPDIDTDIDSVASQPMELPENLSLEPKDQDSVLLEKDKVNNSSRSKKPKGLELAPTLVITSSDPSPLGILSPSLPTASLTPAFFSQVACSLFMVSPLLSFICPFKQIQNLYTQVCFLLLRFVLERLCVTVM
# Outline: as §1
# ETV2 = target: T4, ETV2 (Homo sapiens, UniProt O00321 1-342); conditions: protein: recombinant; tags: N-terminal GST; dsDNA, one strand shown
# T4 sequence: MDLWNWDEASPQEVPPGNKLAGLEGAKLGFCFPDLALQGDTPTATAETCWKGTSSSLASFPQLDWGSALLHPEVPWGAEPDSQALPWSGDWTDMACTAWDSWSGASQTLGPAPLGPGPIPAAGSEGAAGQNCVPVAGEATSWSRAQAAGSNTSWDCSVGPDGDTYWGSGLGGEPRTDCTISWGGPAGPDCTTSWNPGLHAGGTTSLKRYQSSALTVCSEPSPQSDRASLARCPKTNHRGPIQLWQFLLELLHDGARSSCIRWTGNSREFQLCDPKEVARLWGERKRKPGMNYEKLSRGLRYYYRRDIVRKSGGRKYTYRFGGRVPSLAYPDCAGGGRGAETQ
# Outline: as §1
# ELF3 = target: T5, ELF3 (Homo sapiens, UniProt P78545 1-371); conditions: protein: recombinant; tags: N-terminal GST; dsDNA, one strand shown
# T5 sequence: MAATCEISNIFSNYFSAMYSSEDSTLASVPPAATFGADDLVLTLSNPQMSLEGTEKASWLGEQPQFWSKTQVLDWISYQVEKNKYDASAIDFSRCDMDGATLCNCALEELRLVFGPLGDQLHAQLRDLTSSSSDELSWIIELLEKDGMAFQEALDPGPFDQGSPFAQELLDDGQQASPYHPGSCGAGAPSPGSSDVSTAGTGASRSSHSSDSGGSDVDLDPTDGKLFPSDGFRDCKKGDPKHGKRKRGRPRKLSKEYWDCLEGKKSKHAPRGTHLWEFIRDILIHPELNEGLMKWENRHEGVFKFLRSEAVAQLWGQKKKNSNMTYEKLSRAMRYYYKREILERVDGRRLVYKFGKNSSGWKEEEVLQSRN
# Outline: as §1
# CRX = CRX (Homo sapiens, UniProt O43186 1-299); conditions: protein: recombinant; tags: N-terminal GST; dsDNA, one strand shown
# Outline: as §1
# ETV1 = ETV1 (Homo sapiens, UniProt P50549 1-477); conditions: protein: recombinant; tags: N-terminal GST; dsDNA, one strand shown
# Outline: as §1
# ERF = target: T6, ERF (Homo sapiens, UniProt P50548 1-548); conditions: protein: recombinant; tags: N-terminal GST; dsDNA, one strand shown
# T6 sequence: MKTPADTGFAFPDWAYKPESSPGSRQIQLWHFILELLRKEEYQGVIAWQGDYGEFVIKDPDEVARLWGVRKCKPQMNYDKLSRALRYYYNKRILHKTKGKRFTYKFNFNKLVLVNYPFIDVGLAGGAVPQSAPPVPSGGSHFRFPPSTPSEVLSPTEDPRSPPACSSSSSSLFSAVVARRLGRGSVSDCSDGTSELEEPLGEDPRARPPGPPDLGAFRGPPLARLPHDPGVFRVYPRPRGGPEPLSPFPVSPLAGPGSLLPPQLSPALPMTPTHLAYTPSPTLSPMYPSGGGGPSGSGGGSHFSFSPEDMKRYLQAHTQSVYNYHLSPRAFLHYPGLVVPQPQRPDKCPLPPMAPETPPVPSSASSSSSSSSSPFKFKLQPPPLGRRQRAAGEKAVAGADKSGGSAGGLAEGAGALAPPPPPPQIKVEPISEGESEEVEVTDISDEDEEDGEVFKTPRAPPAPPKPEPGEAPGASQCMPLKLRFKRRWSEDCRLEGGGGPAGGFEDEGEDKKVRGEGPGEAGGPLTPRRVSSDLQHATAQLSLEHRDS
# Outline: as §1
# ETV3L = target: T7, ETV3L (Homo sapiens, UniProt Q6ZN32 1-361); conditions: protein: recombinant; tags: N-terminal GST; dsDNA, one strand shown
# T7 sequence: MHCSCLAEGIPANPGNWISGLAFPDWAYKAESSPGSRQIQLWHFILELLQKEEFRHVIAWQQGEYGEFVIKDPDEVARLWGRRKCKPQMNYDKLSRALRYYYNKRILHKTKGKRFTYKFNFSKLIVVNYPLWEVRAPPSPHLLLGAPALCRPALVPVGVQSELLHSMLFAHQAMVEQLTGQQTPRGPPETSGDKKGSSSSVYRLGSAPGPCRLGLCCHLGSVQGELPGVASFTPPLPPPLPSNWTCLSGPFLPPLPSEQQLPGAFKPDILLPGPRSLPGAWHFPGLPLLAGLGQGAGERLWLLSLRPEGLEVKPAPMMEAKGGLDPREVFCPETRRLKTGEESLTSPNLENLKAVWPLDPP
# Outline: as §1
# ETS2 = target: T8, ETS2 (Homo sapiens, UniProt P15036 1-469); conditions: protein: recombinant; tags: N-terminal GST; dsDNA, one strand shown
# T8 sequence: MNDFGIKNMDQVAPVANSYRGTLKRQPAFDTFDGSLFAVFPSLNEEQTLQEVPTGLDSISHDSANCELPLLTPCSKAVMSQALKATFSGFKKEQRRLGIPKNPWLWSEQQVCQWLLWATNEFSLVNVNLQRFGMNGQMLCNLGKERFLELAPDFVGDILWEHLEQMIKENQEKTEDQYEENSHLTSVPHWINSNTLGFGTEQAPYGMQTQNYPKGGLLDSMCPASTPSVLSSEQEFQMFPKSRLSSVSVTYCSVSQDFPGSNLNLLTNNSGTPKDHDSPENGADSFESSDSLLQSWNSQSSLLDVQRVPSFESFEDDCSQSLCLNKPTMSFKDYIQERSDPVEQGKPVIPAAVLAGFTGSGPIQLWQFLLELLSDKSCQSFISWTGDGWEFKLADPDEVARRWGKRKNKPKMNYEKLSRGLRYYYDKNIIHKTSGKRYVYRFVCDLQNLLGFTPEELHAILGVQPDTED
# Outline: as §1
# SPDEF = target: T9, SPDEF (Homo sapiens, UniProt O95238 1-335); conditions: protein: recombinant; tags: N-terminal GST; dsDNA, one strand shown
# T9 sequence: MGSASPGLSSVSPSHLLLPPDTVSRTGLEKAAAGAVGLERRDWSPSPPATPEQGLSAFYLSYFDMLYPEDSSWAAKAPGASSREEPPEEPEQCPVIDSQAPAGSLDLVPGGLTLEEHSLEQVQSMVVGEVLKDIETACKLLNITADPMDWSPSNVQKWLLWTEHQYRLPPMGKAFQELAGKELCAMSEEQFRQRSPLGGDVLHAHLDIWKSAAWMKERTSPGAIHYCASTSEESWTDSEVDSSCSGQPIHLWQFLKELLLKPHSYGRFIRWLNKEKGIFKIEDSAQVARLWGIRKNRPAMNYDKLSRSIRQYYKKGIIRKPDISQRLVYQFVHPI
# Outline: as §1
# ETV7 = target: T10, ETV7 (Homo sapiens, UniProt Q9Y603 1-341); conditions: protein: recombinant; tags: N-terminal GST; dsDNA, one strand shown
# T10 sequence: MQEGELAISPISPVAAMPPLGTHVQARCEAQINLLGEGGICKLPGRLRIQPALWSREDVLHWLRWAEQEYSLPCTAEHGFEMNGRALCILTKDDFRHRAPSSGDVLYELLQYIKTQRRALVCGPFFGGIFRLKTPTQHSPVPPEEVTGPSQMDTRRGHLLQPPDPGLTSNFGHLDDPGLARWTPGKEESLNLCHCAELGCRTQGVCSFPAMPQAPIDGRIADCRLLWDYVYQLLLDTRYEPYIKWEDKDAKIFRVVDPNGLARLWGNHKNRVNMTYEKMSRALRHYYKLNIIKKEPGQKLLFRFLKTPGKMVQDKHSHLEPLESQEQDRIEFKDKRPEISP
# Outline: as §1
# ELF5 = target: T11, ELF5 (Homo sapiens, UniProt Q9UKW6-2 1-255); conditions: protein: recombinant; tags: N-terminal GST; dsDNA, one strand shown
# T11 sequence: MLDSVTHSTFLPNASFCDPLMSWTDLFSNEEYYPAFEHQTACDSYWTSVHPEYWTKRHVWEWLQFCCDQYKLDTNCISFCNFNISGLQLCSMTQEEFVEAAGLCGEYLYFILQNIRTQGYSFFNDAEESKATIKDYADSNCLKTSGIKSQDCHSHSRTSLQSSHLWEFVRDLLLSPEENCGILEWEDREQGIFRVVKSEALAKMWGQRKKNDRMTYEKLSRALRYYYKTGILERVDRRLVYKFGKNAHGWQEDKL
# Outline: as §1
# ETV3 = target: T12, ETV3 (Homo sapiens, UniProt P41162-2 1-143); conditions: protein: recombinant; tags: N-terminal GST; dsDNA, one strand shown
# T12 sequence: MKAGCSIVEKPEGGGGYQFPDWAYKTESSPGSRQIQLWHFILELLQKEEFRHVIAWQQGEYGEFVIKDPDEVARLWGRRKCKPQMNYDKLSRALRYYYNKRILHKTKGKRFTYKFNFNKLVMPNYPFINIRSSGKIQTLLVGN
# Outline: as §1
# ETV6 = ETV6 (Homo sapiens, UniProt P41212 1-452); conditions: protein: recombinant; tags: N-terminal GST; dsDNA, one strand shown
# Outline: as §1
# Chain of ELF4 (Q99607 whole entry): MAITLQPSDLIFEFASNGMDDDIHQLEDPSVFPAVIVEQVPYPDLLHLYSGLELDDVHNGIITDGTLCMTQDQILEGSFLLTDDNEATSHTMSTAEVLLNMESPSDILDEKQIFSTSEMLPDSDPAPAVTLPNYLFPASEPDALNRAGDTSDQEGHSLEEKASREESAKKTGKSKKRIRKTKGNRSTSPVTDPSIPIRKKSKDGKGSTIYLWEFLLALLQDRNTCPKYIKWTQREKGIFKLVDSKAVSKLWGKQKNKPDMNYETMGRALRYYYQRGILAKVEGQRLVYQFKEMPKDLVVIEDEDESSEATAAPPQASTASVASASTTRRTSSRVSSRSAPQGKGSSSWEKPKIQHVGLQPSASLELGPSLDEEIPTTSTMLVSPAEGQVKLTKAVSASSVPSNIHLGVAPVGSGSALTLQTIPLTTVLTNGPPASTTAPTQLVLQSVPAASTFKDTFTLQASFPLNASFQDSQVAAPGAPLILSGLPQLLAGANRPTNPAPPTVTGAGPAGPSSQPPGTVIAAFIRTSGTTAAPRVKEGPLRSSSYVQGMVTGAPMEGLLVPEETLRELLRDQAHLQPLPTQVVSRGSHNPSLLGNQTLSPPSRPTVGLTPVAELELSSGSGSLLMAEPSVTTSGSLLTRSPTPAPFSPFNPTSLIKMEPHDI
# Chain of ETV6 (P41212 whole entry): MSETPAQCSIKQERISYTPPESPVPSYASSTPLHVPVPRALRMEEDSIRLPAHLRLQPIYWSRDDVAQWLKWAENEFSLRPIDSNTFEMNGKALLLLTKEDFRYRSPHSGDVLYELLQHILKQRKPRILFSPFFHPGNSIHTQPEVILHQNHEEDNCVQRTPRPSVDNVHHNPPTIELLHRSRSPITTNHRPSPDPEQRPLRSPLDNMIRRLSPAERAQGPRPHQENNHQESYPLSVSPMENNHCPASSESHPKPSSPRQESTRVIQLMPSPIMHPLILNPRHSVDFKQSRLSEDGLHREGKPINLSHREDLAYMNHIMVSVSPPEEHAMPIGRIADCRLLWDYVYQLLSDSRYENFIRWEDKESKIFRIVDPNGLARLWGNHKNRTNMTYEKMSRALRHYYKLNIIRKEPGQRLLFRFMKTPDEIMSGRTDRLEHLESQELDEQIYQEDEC
# Chain of ETV1 (P50549 whole entry): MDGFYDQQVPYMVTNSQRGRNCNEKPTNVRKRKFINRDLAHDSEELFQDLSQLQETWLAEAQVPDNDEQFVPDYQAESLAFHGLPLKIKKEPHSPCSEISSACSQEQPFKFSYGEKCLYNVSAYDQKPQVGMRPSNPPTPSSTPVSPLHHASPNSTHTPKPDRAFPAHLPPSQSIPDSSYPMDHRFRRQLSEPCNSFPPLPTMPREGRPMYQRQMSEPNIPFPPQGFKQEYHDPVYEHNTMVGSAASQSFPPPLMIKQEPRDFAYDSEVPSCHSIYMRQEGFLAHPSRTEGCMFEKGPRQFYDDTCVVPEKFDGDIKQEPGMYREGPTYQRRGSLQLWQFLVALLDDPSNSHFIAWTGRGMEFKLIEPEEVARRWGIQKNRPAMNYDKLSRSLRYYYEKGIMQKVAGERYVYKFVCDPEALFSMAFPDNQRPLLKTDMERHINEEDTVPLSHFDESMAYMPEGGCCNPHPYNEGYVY
# Chain of ETV5 (P41161 whole entry): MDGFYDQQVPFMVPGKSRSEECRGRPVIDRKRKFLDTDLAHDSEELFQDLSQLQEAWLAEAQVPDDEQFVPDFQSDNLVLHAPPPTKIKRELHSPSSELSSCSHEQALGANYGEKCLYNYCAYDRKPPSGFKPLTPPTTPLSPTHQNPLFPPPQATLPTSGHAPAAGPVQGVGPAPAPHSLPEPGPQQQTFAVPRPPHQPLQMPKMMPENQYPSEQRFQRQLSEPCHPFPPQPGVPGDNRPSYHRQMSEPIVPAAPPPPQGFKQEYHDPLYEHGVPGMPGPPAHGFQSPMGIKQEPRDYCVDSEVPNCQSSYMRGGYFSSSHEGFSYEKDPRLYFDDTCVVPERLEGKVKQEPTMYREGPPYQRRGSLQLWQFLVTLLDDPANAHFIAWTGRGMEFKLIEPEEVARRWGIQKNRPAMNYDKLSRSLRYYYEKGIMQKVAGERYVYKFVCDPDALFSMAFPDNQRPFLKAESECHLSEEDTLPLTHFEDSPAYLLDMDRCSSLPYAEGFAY
# Chain of HSF1 (Q00613 whole entry): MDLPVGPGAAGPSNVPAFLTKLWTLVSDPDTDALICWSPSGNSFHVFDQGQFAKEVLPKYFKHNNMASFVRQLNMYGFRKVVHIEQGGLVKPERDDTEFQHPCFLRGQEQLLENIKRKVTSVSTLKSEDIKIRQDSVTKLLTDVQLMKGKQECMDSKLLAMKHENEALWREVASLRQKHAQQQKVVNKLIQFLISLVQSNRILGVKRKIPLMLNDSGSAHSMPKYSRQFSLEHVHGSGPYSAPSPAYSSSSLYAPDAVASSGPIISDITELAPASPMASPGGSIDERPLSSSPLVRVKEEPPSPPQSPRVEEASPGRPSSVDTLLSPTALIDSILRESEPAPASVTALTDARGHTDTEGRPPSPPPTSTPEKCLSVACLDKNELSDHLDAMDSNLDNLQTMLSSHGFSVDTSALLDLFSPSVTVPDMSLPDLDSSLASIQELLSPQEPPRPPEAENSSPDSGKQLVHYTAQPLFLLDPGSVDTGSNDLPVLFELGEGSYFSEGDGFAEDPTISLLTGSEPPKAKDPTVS
# Chain of CRX (O43186 whole entry): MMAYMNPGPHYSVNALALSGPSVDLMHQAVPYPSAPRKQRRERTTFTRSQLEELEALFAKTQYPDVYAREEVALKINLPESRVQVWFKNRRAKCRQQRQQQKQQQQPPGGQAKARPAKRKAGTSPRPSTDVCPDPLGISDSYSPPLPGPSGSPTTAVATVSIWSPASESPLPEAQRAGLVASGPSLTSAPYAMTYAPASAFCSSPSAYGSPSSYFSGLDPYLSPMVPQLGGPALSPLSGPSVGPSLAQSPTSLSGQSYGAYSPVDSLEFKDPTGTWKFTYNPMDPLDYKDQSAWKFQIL
sequence,measurement,setting,value
CATTCT,binding signal,FEV,"1.29 fold enrichment (6-mer frequency, TF over GST control)"
same,binding signal,ETV5,"1.28 fold enrichment (6-mer frequency, TF over GST control)"
same,binding signal,HSF1,"2.56 fold enrichment (6-mer frequency, TF over GST control)"
same,binding signal,SPIC,"1.31 fold enrichment (6-mer frequency, TF over GST control)"
same,binding signal,ELF4,"1.37 fold enrichment (6-mer frequency, TF over GST control)"
same,binding signal,ELK4,"1.36 fold enrichment (6-mer frequency, TF over GST control)"
same,binding signal,ETV2,"1.36 fold enrichment (6-mer frequency, TF over GST control)"
same,binding signal,ELF3,"1.22 fold enrichment (6-mer frequency, TF over GST control)"
same,binding signal,CRX,"1.63 fold enrichment (6-mer frequency, TF over GST control)"
same,binding signal,ETV1,"1.31 fold enrichment (6-mer frequency, TF over GST control)"
same,binding signal,ERF,"1.43 fold enrichment (6-mer frequency, TF over GST control)"
same,binding signal,ETV3L,"1.31 fold enrichment (6-mer frequency, TF over GST control)"
same,binding signal,ETS2,"1.23 fold enrichment (6-mer frequency, TF over GST control)"
same,binding signal,SPDEF,"1.24 fold enrichment (6-mer frequency, TF over GST control)"
same,binding signal,ETV7,"1.35 fold enrichment (6-mer frequency, TF over GST control)"
same,binding signal,ELF5,"1.27 fold enrichment (6-mer frequency, TF over GST control)"
same,binding signal,ETV3,"1.21 fold enrichment (6-mer frequency, TF over GST control)"
same,binding signal,ETV6,"1.34 fold enrichment (6-mer frequency, TF over GST control)"
